Consider 100 molecules from PubChem BioAssay AID1671202 (University of Kansas High Throughput Screening Laboratory, 2021).

Several values for one entry are separate records, joined by “and”; a condition that tells them apart may be missing. Equal entries are not always repeated. Out of some 190,000 compounds screened, about 6,900 (3.6%) were called active. Cut-off read from the data, not from the text of the source: active = inhibition above about 50%; inactive = the rest. Many of the other results were omitted from the sample, so actives are more common in it than they were.

One may read the inhibition as the relative decrease from the control value, in per cent.

The target in the assay is Huntingtin (Homo sapiens) (UniProt P42858). As to the kind of experiment: mutant huntingtin-calmodulin interaction inhibitors – biochemical, AlphaScreen, primary screen (AID 1671202).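 Note: 0% = both proteins with DMSO and 100% = one protein alone.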 Conditions: AlphaScreen His-mHTT/GST-CaM binding, luminescence; at 15 µM, hits give high values.
Sequence of Huntingtin (Homo sapiens) (P42858 whole entry, looked up, stated change not applied): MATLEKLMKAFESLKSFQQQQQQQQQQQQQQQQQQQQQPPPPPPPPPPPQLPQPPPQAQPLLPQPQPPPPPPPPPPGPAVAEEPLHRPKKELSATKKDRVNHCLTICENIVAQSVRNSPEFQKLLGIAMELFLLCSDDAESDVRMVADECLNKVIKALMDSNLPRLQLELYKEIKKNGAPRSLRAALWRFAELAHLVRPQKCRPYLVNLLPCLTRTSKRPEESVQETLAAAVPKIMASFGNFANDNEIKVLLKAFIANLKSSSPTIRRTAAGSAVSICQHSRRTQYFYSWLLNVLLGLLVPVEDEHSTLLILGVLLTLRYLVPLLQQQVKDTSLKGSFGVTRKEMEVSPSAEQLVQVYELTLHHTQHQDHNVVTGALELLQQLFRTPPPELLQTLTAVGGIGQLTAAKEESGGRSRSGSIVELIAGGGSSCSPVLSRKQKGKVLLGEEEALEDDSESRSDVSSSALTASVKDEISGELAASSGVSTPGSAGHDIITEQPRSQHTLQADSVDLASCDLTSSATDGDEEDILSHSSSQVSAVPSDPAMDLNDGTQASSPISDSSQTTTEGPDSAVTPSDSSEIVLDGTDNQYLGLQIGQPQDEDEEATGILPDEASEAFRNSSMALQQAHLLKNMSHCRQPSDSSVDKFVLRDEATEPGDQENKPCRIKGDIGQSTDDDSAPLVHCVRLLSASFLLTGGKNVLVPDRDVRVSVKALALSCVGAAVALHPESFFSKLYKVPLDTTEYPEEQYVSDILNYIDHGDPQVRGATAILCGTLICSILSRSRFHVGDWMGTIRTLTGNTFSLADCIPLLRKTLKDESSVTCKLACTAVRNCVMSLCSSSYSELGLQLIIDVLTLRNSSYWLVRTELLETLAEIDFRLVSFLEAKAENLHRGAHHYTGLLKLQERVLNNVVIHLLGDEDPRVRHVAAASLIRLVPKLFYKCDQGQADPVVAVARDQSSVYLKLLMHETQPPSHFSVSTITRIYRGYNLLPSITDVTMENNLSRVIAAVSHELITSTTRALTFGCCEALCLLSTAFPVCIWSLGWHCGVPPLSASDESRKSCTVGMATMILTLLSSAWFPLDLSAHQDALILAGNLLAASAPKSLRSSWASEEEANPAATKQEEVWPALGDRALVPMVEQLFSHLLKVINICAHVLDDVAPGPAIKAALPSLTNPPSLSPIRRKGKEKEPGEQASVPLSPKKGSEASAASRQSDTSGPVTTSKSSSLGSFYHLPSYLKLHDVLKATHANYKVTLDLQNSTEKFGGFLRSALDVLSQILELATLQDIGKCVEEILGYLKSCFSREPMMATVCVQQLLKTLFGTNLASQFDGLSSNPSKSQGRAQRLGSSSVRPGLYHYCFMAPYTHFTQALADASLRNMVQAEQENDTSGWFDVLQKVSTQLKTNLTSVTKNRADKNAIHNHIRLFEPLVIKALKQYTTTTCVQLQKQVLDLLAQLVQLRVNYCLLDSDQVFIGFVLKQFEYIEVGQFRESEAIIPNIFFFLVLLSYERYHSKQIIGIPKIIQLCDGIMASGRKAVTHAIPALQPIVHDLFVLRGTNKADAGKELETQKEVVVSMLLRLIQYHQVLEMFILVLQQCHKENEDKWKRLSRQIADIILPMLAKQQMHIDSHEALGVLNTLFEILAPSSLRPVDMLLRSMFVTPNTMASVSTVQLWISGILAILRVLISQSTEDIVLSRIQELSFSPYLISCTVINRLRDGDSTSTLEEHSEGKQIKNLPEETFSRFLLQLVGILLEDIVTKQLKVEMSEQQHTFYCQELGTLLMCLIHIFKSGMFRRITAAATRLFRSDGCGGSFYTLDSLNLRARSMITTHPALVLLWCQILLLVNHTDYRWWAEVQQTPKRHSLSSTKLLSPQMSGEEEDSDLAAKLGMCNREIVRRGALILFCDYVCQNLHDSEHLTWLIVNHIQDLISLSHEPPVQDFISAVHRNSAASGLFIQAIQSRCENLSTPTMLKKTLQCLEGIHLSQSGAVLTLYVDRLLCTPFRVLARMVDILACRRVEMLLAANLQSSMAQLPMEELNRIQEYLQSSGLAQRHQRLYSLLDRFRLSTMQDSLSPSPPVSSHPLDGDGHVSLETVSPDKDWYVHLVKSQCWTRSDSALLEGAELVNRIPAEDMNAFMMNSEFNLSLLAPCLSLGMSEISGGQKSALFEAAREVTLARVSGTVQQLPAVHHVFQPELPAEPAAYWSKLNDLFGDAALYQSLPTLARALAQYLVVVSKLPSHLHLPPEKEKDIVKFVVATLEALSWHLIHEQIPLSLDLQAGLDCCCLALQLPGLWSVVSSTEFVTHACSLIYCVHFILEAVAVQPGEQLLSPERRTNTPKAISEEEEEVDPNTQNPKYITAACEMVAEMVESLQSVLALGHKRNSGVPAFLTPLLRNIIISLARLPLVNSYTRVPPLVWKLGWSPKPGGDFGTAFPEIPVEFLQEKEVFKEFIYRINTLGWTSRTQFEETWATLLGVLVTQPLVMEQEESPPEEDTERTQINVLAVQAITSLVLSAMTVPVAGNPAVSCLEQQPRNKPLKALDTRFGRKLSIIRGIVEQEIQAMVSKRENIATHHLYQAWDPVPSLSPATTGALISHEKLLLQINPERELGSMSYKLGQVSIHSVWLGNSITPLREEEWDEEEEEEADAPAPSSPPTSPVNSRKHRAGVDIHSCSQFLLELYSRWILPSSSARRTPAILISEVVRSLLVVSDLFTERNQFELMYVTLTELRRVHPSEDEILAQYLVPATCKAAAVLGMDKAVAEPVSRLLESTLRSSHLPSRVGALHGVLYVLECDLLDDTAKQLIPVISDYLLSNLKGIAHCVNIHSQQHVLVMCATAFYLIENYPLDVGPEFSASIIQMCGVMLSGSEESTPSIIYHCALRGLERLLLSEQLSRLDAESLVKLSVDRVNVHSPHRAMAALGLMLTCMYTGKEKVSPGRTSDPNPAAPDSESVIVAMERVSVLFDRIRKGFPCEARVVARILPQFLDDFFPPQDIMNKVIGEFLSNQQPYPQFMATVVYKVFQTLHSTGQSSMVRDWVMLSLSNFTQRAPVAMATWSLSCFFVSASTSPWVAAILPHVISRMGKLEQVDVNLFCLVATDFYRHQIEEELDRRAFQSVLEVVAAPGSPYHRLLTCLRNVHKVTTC
On to `CSC1=N/C(=C\c2ccc3c(c2)OCO3)C(=O)S1`, for which the inhibition was -2% (inactive).

In the case of `O=C1CC(c2cccs2)CC2=C1C(c1cccc(Cl)c1)Nc1ccccc1N2` (stereo not given), the inhibition was 26% (inactive).

`O=C(NCc1ccccc1)c1ccccn1`: the inhibition was -4.7% (inactive).

As for `O=C(c1cccnc1)N1CCCC1c1nc(-c2cccc(C(F)(F)F)c2)no1` (stereo not given), the inhibition was 27.6% (inactive).

For the molecule `CC(=O)Nc1ccc(S(=O)(=O)N2CCN(c3ccc(-c4ccccn4)nn3)CC2)cc1`, the inhibition was 74.1% (active).

Turning to `C=CCn1c(SC(CCO)C(=O)N2CCCCC2)nc2sc3c(c2c1=O)CCCC3` (stereo not given), the inhibition is 35.2% (inactive).

For `O=C(COc1ccc(Br)cc1)Nc1ccc2c(c1)OCO2`, the inhibition was 0.4% (inactive).

With `O=[N+]([O-])c1cc(Cl)ccc1N1CCCNCC1`, the inhibition was -0.3% (inactive).

For `CCOC(=O)C1CCc2sc(NC(=O)Cn3nc(C)cc3C)nc21` (stereo not given), the inhibition is -9.9% (inactive).

Consider `Cc1ccc2c(c1)C(c1ccc(F)cc1)N(C(=O)c1c(F)cccc1Cl)CC(=O)N2` (stereo not given), for which the inhibition was 22% (inactive).

In the case of `CCOc1ccccc1NC(=O)N1CC2CN(S(=O)(=O)c3ccc(C)cc3)CC(C1)O2`, the inhibition is -6.22% (inactive).

For the molecule `CC(=O)N1c2c(cc(Br)cc2S(=O)(=O)Nc2cccc([N+](=O)[O-])c2)CC1C` (stereo not given), the inhibition was 6% (inactive).

As to `COc1ccc(C2C3=C(CC(C)(C)CC3=O)N=C3c4ccccc4C(=O)C32)cc1` (stereo not given), the inhibition is 62% (active).

For the molecule `CC(=O)N(C)C1(C(=O)NC2CCCCC2)CCCCC1`, the inhibition was 4% (inactive).

As to `C=CCSC1=C(C#N)C(c2ccco2)C(C(=O)Nc2ccccc2OC)=C(C)N1` (stereo not given), the inhibition is 8% (inactive).

Take `CCOc1ccccc1C(=O)Nc1nn(C)c2c1C(c1cccs1)CC(=O)N2` (stereo not given): the inhibition was 100% (active).

Turning to `Cc1ccc(C(=O)N2CCN(c3ccccc3)CC2)c(Cl)c1`, the inhibition was 2.2% (inactive).

With `CCc1ccccc1NC(=O)c1cc2n(n1)CCCN(Cc1ccc(F)cc1)C2=O`, the inhibition is -3.32% (inactive).

Turning to `Cc1[nH]c2ccccc2c1C(NS(=O)(=O)c1ccccc1)C(Cl)(Cl)Cl` (stereo not given), the inhibition was 30% (inactive).

`O=C1C(Nc2cccc(Cl)c2)=C(N2CCOCC2)C(=O)c2ccccc21`: the inhibition was 59% (active).

As for `COc1ccc(N2CCN(CC(O)COC34CC5CC(CC(C5)C3)C4)CC2)cc1` (stereo not given), the inhibition is 27.7% (inactive).

Consider `COc1ccc(CNc2nccs2)cc1`, for which the inhibition was 5.7% (inactive).

In the case of `O=C(c1cnccn1)N1CCCC2(C1)Nc1ccccc1NC2=NCc1ccccc1` (stereo not given), the inhibition was 25.6% (inactive).

`CCCCN1C[C@H](c2ccc(Br)cc2)[C@@H](CC(=O)Nc2ccc(Br)cc2)C1=O`: the inhibition was 96.5% (active).

Consider `Cc1ccc2nc(C(=O)NCc3cc(F)ccc3F)cn2c1`, for which the inhibition was -9% (inactive).

`COc1cccc(C(=O)Nc2c3c(nn2-c2ccc(Cl)cc2)CSC3)c1`: the inhibition is 41% (inactive).

With `Cn1nc(-c2nnc(-c3ccccc3Cl)o2)c2c1CCN(C(=O)CCc1ccccc1)C2`, the inhibition is 76.5% (active).

Consider `COc1ccc(CCNC(=S)NC2Cc3ccccc3C2)cc1OC`, for which the inhibition is 6.9% (inactive).

For the molecule `COc1ccc([C@@H]2C[C@H](c3ccccc3)Oc3cc(OC)ccc32)cc1`, the inhibition is -9.3% (inactive).

On to `Cc1cccc(N=C/C=C/c2ccc([N+](=O)[O-])cc2)c1`, for which the inhibition is 72% (active).

As for `O=[N+]([O-])C(=C1SCCS1)C(=C(Cl)Cl)N1CCCC1`, the inhibition was 62% (active).

Regarding `CC(C)NC(=O)c1cn(-c2ccc(F)cc2)nn1`, the inhibition was 3.4% (inactive).

As to `O=C1C=CC(=NOC(=O)/C=C/c2ccccc2)C=C1`, the inhibition was 100% (active).

For `COc1cc(Cl)ccc1C(=O)N1CCC(c2nc(CCNC(C)=O)cs2)CC1`, the inhibition was 5.03% (inactive).

In the case of `COc1ccc(C2CC(c3cccc(F)c3)=NN2C(=O)CN2CCCCC2)cc1` (stereo not given), the inhibition was 36.7% (inactive).

On to `COc1ccc(CNC(=O)C2CC(=O)N(c3ccc(OCc4ccc(F)cc4)cc3)C2)cc1` (stereo not given), for which the inhibition is -13.8% (inactive).

As for `OC(COCC12CC3CC(CC(C3)C1)C2)CN1CCc2ccccc2C1` (stereo not given), the inhibition is 35.2% (inactive).

Turning to `CC1(C)Cc2ccccc2-c2nc(NCCO)n(Cc3ccccc3)c(=O)c21`, the inhibition is 15% (inactive).

As for `CCCCC[C@H](C)N1C[C@@H](COCc2ccccc2)Oc2cc(N3CC[C@@H](N(C)C)C3)ccc2S1(=O)=O`, the inhibition is 100% (active).

For the molecule `Cc1cc(N2N=NC3C(=O)N(c4ccc(F)cc4)C(=O)C32)ccc1Br` (stereo not given), the inhibition is -11.3% (inactive).

For `O=c1[nH]c(CSCCO)nc2c1C1(CCCCC1)Cc1ccccc1-2`, the inhibition is 16.8% (inactive).

In the case of `O=C(Nc1ccc(Cl)cc1)c1cc(S(=O)(=O)NCc2ccccc2)ccc1Cl`, the inhibition was 13% (inactive).

For `Cc1cc(OCC(=O)Nc2c(C)cccc2C)ccc1Cl`, the inhibition is -6.2% (inactive).

With `CC1=NN2C(C1)c1ccccc1OC2c1ccc(Cl)cc1` (stereo not given), the inhibition is -1% (inactive).

Regarding `COc1ccc(Cl)cc1C(=O)N1CCN(c2cccc(Cl)c2)CC1`, the inhibition was -0.4% (inactive).

For `COc1ccc(NC(=O)N2CC3CC(NS(=O)(=O)c4cccs4)C2C3)c(OC)c1` (stereo not given), the inhibition was 9.02% (inactive).

For the molecule `O=C(CSc1nc(-c2ccccc2)nc2c1CCCC2)c1ccc(O)c(O)c1`, the inhibition is 52% (active).

As to `COc1ccccc1CC(=O)N1CCCC2(C1)Nc1cccnc1NC2=NC1CCCC1` (stereo not given), the inhibition is 16.8% (inactive).

Take `Cc1cc(C)nc(NC(=O)c2cccc(F)c2)c1`: the inhibition was -6.5% (inactive).

Consider `COc1cc(/C=C2/C(=O)N(c3ccc(Cl)c(Cl)c3)N=C2C)cc(Br)c1O`, for which the inhibition is 75% (active).

Take `COc1ccc(C(=O)Nc2cc(-c3ccccn3)no2)cc1`: the inhibition was -10.4% (inactive).

For the molecule `O=C(CSC1=Nc2ccccc2C2=NC(Cc3ccccc3)C(=O)N12)NC1CCCCC1` (stereo not given), the inhibition is 39% (inactive).

For `CCOc1ccccc1Oc1c(C)oc2c(CN(CC)CC)c(O)ccc2c1=O`, the inhibition is 3.7% (inactive).

Regarding `CC(=O)c1cccc(-c2ccc(CN3C(CC(C)C)C(=O)N(Cc4cn(CC5CCCCC5)nn4)CCS3(=O)=O)cc2)c1` (stereo not given), the inhibition was 22.9% (inactive).

As for `O=C(CCS(=O)(=O)Cc1ccccc1F)NCCCN1CCCCC1`, the inhibition is 1% (inactive).

In the case of `CC(C)NC(=O)N1CCCC(c2cccc(C(=O)NCc3ccc(Cl)cc3)c2)C1` (stereo not given), the inhibition was 2.21% (inactive).

For `O=C(Nc1ccc2c(c1)CCC2)C1CC(=O)N(CCc2c[nH]c3ccc(F)cc23)C1` (stereo not given), the inhibition was 53.7% (active).

In the case of `COCc1cc(C)nc2sc(C(N)=O)c(N)c12`, the inhibition was -5% (inactive).

With `CCOC(=O)Nc1ccc2c(c1)CN(C(=O)c1cccs1)CC2`, the inhibition is 2.5% (inactive).

Regarding `O=C1C2CC(Br)C(Br)CC2C(=O)N1c1ccc([N+](=O)[O-])cc1` (stereo not given), the inhibition was 0% (inactive).

For `O=C1C[C@H]2C=CCc3cccc(c32)CN1Cc1ccccc1`, the inhibition was 100% (active).

Consider `CCCOc1ccc(C2C3=C(CC(C)(C)CC3=O)Nc3ccc4ncccc4c32)cc1` (stereo not given), for which the inhibition was 49% (inactive).

In the case of `Cc1ccc2c(c1)OCC(=O)N2Cc1nc(-c2ccc(C)c(C)c2)no1`, the inhibition is -15.9% (inactive).

On to `CC(=O)NCc1csc(C2CCN(S(=O)(=O)c3ccc(C)cc3C)CC2)n1`, for which the inhibition is 6.65% (inactive).

For the molecule `COc1cc(C=C(C#N)c2nc(-c3ccc4c(c3)OCO4)cs2)cc(OC)c1OC(C)=O`, the inhibition was -4.5% (inactive).

Regarding `O=C(Nc1cccc(Cl)c1)C1CCCN(c2nccnc2Oc2ccccc2)C1` (stereo not given), the inhibition is -9.65% (inactive).

Take `COc1ccc(CN(CC(=O)NCCc2ccccc2)S(=O)(=O)c2cccnc2)cc1`: the inhibition is -5.6% (inactive).

For the molecule `Cc1ccc2[nH]cc(CCN3CC(C(=O)N4CCN(c5ccccc5)CC4)CC3=O)c2c1` (stereo not given), the inhibition is 45.4% (inactive).

On to `COCCN=C1Nc2ccccc2NC12CCCN(S(=O)(=O)c1cccc(OC)c1)C2` (stereo not given), for which the inhibition was 11.2% (inactive).

As for `CCOc1ccc(-c2nn(C)c(C)c2Oc2ccccc2)c(O)c1`, the inhibition is -3.5% (inactive).

Consider `O=C(Nc1ccc([N+](=O)[O-])cc1)C12CC3CC(C1)CC(c1ccccc1)(C3)C2`, for which the inhibition was 14.9% (inactive).

Consider `Cc1ccc(CNC(=O)c2cccc(N3CCNC(c4ccccc4)C3)n2)cc1` (stereo not given), for which the inhibition is 57.7% (active).

In the case of `N#C/C(=C\C=C\c1ccccc1)c1nc2ccccc2[nH]1`, the inhibition is 75% (active) and 58% (active).

Turning to `COc1ccc(-n2nc3cc(C)c(NC(=O)c4ccccc4F)cc3n2)cc1`, the inhibition is -3.4% (inactive).

Regarding `COc1ccc(Br)cc1S(=O)(=O)NCCCn1ccnc1`, the inhibition was -3.1% (inactive).

For the molecule `c1cc(N2CCCCCC2)ncc1-c1noc(CN2CCCC2)n1`, the inhibition is 15.8% (inactive).

Turning to `Nc1nc(SCC(=O)N2CCCCC2)nc2sc3c(c12)CCCC3`, the inhibition is 35% (inactive).

Consider `Cc1cccc(-c2cc(C3CCN(C(=O)Cc4ccsc4)CC3)[nH]n2)c1`, for which the inhibition was 59.9% (active).

With `COc1ccc(CN2CCN(Cc3cc(OC)c(OC)c(OC)c3)CC2)cc1`, the inhibition is 2.6% (inactive).

As to `CCc1cccc(NS(=O)(=O)c2ccccc2[N+](=O)[O-])c1`, the inhibition was 10.6% (inactive).

Turning to `COc1ccc([N+](=O)[O-])cc1C1=N/C(=C/c2cccc(F)c2)C(=O)O1`, the inhibition is -5% (inactive).

With `CC(=O)N1CCN(c2nc3c(s2)CC(C(=O)NCCCN2CCC(C)CC2)CC3)CC1` (stereo not given), the inhibition was 4.75% (inactive).

With `CCOCCCNC(=O)C1(C)CCC(=O)N1c1ccc(F)cc1C` (stereo not given), the inhibition is -2.61% (inactive).

With `Cn1nc(COc2ccccc2)c2c1CCN(C(=O)Nc1ccccc1F)C2`, the inhibition was 16.9% (inactive).

In the case of `O=C(c1ccccc1)N1CCC(CCNS(=O)(=O)c2cccc3nsnc23)CC1`, the inhibition is 50.2% (active).

In the case of `NC(=O)c1ccc2[nH]c3c(c2c1)CCCC3`, the inhibition was 12.3% (inactive).

With `COc1cc(OC)c(OC)cc1CN1CCN(c2ccccc2F)CC1`, the inhibition is 6.5% (inactive).

On to `CC(C)C[C@@H](CO)N1CCN(Cc2ccc(O)cc2)CCC1=O`, for which the inhibition is -0.4% (inactive).

With `O=C(NCCn1ncccc1=O)c1cc(C2CC2)on1`, the inhibition was -8.3% (inactive).

Take `Cc1cc(C)c(C(=O)Nc2nc3ccc(S(C)(=O)=O)cc3s2)c(C)c1`: the inhibition is -1.4% (inactive).

On to `Clc1cccc(N2CCN(Cc3cccnc3)CC2)c1`, for which the inhibition is 1% (inactive).

Regarding `Cc1ccc(C2=CC(c3ccc(Br)cc3)n3ncnc3N2)cc1` (stereo not given), the inhibition is 7% (inactive).

Take `Cc1cccc(NC(=O)c2ccc(F)c(S(=O)(=O)N3CCc4ccccc43)c2)c1`: the inhibition was -8% (inactive).

In the case of `Cc1ccc(F)cc1NS(=O)(=O)c1cccc2cccnc12`, the inhibition was 2% (inactive).

In the case of `COc1ccccc1-c1nc(C2CCN(C(=O)c3ccc(Cl)cc3)CC2)no1`, the inhibition was 38.7% (inactive).

As for `O=S(=O)(c1ccccc1)c1cccs1`, the inhibition is -6.17% (inactive).

As to `COCC(=O)N1CCCN(c2nc3c(s2)c(C)nn3-c2ccc(C)cc2)CC1`, the inhibition is 45.2% (inactive).

`Clc1ccccc1C1CC(c2ccccc2)n2ncnc2N1` (stereo not given): the inhibition was 3.6% (inactive).

Turning to `N#C/C(=C\c1ccc(F)cc1)c1nc(-c2ccc([N+](=O)[O-])cc2)cs1`, the inhibition was 1.8% (inactive).

`O=C(NCC1(c2ccccc2)CCOCC1)C(=O)Nc1cccnc1`: the inhibition is -3.4% (inactive).
